Measured values reported in PubChem BioAssay (NCATS).
Where “and” joins values, the source holds several entries; their conditions need not be identical. Equal entries are not always repeated. Inconclusive results are not listed. Calls of active or inactive are those of the source. The call rests on the fitted dose curve; in most records, active means well fitted inhibition curve with a large enough effect; inconclusive means small, poorly fitted or top-dose-only effect; inactive means flat fitted curve, though single readings scatter.

Key:
Test in all cases: Cytotoxic Profiling of Annotated Libraries Using Quantitative High-Throughput Screening (AID 1296008); further: nearly all actives have a fitted effect of over 60% in size
Conditions in all cases: Five cell lines viability, CellTiter-Glo ATP luminescence, 48-72 h; max response: hits give low values
CRL-7250 = normal cell line; tested on: CRL-7250
Method in brief: (§1)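 Cells exposed to compounds for 48 or 72 hr at 37 degrees Celsius. Viability read as ATP-coupled luminescence with CellTiter-Glo after 10 min at room temperature.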

HaCat = tested on: HaCat
Method in brief: as §1

KB-3-1 = tested on: KB-3-1
Method in brief: as §1

NIH3T3 = tested on: NIH3T3
Method in brief: as §1

Measured: max response
On the % scale 0 is the no-effect control and ±100 the full control effect.

Cn1cc(-c2ccc(F)c(C(F)(F)F)c2)nc1C1CCN(c2ncnc3[nH]ncc23)CC1
inactive: CRL-7250 -0.425% | HaCat -21.3% | KB-3-1 0.816% | NIH3T3 1.5% and -4.9%

CC(C)(Cc1ccccc1)NCC(O)c1ccc(O)c(NS(C)(=O)=O)c1 (centres undefined)
inactive: CRL-7250 0.0508% | HaCat 2.45% | KB-3-1 -4.4% | NIH3T3 0.817%

O=S(=O)(NCc1ccccn1)c1ccc(Br)c2ccccc12
inactive: CRL-7250 -0.212% | HaCat 1.53% | KB-3-1 0.961% | NIH3T3 -0.344%

C[C@@H]1O[C@@H](O[C@H]2CC[C@@]3(C)C(CC[C@]4(C)C3CC=C3[C@@H]5CC(C)(C)CC[C@]5(C(=O)O[C@@H]5O[C@H](CO)[C@@H](O)[C@H](O)[C@H]5O)CC[C@]34C)[C@]2(C)CO)[C@H](O)[C@H](O[C@@H]2O[C@H](CO)[C@@H](O)[C@H](O)[C@H]2O)[C@H]1O (some centres undefined)
inactive: CRL-7250 1.26% | HaCat -8.27% | KB-3-1 | NIH3T3 -2.37%

CC(=O)OC[C@]12[C@H](OC(C)=O)[C@H](OC(=O)c3ccccc3)[C@@H]3[C@@H](OC(C)=O)[C@]1(OC3(C)C)[C@H](C)C[C@H](OC(C)=O)[C@@H]2OC(=O)c1ccccc1
inactive: CRL-7250 | HaCat -0.678% | KB-3-1 4.67% | NIH3T3 3.09%

O=C(c1ccccn1)N(Cc1cccs1)C1(C(=O)NC2CCCCC2)CCCCC1
inactive: CRL-7250 -5.83% | HaCat -24.4% | KB-3-1 7.82% | NIH3T3
